Screening data deposited in PubChem by National Center for Advancing Translational Sciences (NCATS).
Hits are enriched below; roughly 18% of the tested compounds scored in any of these assays.
RORg inh = qHTS for inhibitors of ROR gamma transcriptional activity. Nuclear receptor ROR-gamma (Mus musculus), P51450. Drosophila S2 Gal4-RORgamma UAS-luciferase reporter, 20 h. Potency, µM (doses to about 53.6 µM), for the others: at the top dose activity change, negative = inhibition, actives largely listed as inhibitors. 310,000 tested, 5.4% active. AID 2551, 2010; further: potency means the concentration at half of the fitted maximal effect; nearly all actives have a fitted effect of over 60% in size
Target sequence (P51450 whole entry, looked up, the tested form may be a part): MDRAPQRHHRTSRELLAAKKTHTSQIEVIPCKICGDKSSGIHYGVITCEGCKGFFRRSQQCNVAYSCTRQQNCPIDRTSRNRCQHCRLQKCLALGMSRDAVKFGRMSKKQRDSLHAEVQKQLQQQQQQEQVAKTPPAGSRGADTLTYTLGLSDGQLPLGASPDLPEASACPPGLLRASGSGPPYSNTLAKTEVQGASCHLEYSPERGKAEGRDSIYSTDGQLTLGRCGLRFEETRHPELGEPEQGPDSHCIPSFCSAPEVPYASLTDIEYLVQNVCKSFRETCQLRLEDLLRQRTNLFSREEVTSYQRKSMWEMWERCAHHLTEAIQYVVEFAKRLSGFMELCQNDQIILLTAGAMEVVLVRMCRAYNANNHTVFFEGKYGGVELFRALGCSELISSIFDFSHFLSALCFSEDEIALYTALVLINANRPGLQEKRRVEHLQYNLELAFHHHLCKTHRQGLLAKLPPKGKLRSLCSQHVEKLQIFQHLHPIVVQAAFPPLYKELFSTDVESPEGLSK
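Stably transfected Drosophila Schneider cells are the test system, with ROR gamma fused to Gal4 and luciferase under UAS control; luminescence is read after 20 hr of 700 uM copper sulfate induction at ambient temperature.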
Gal4-VP16 FLuc = VP16 counterscreen qHTS for inhibitors of ROR gamma transcriptional activity. Drosophila S2 Gal4-VP16 UAS-luciferase, luminescence, 20 h. Potency, µM (series often up to 53.6 µM), without a hit: top-dose activity, negative = inhibition, hits mostly inhibitors. 310,000 tested, 3.5% active. AID 2546, 2010;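 further: Gal4-VP16 expression switched on by copper sulfate through the metallothionein promoter; potency means the concentration at half of the fitted maximal effect; nearly all actives have a fitted effect of over 50% in size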
DT40 TDP1 no CPT = qHTS for Inhibitors of human tyrosyl-DNA phosphodiesterase 1 (TDP1): qHTS in cells in absence of CPT | Potency, µM (titrated, usually from 46.2 µM), inactives show at the top dose activity change, negative = growth inhibition, most hits filed as inhibitors | DT40 Tdp1-/- hTDP1 cells, no CPT, ATP luminescence, 48 h | AID 686978, 2013 | 420,000 tested, 15% active; further: potency means the concentration at half of the fitted maximal effect; nearly all actives have a fitted effect of over 55% in size
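Chicken DT40 Tdp1-/- cells stably complemented with human TDP1 were seeded at 400 cells/well with DMSO in place of 20 nM camptothecin. After compound pinning, cells grew at least 48 hr at 37 °C; viability read by CellTiter-Glo luminescence.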
TDP1 cell CPT = qHTS for Inhibitors of human tyrosyl-DNA phosphodiesterase 1 (TDP1): qHTS in cells in presence of CPT | chicken DT40 Tdp1-/-;hTDP1 cells + 20 nM CPT, ATP luminescence, 48 h | Potency, µM (series often up to 46.2 µM), inactives show top-dose activity change, negative = growth inhibition, most hits filed as inhibitors | 420,000 tested, 12% active | AID 686979, 2013; further: potency means the concentration at half of the fitted maximal effect; nearly all actives have a fitted effect of over 55% in size
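Cell growth measured by CellTiter-Glo luminescence after a minimum 48 h, 37 C compound exposure with 20 nM CPT in Tdp1-knockout DT40 cells stably expressing hTDP1, seeded 400/well; qHTS titration format.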
IL-1B inflam inh = qHTS for Inhibitors of Inflammasome Signaling: IL-1-beta AlphaLISA Primary Screen; THP-1 LPS/ATP IL-1B secretion, AlphaLISA, 16 h; hits give low values; activity change, % at 57.5 µM; 360,000 tested, 4.7% active; AID 743279, 2014; in the data active means activity change below about -50%; inconclusive means mostly about -30% to -49%
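Secreted IL-1B measured by AlphaLISA bead assay after 16 h compound exposure of THP-1 cells; compounds (final up to 57.5 uM) added 1 h before LPS (250 ng/mL) and ATP (1.25 mM) stimulation; lower signal means less secretion.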
LDHA inh = qHTS assay for inhibitors of human lactate dehydrogenase | L-lactate dehydrogenase A chain (Homo sapiens), P00338 | purified LDHA, NADH/diaphorase-resazurin fluorescence; hits give low values | activity change, % (values are at about 110 or 230 µM) | 480,000 tested, 0.15% active; in the data active means activity change below about -30%; inconclusive means mostly about -25% to -30%;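 further: plate controls were DMSO wells for no effect and wells without enzyme for full effect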
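LDH5 2 nM; NADH 0.06 mM, pyruvate 0.2 mM; 200 mM Tris pH 7.4, EDTA, Tween-20; 5 min RT. Detection: diaphorase 0.133 mg/mL + resazurin 37 µM, fluorescence ex540/em590 at 0 and 20 min; normalized to enzyme-free and DMSO wells.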
An asterisk follows results filed as active; ? = inconclusive; nt = no result shown; ! = repeats disagree. Unless noted, the call rests on the fitted dose curve; in most records, active means well fitted curve in the direction sought with a large enough effect; inconclusive means small, poorly fitted or top-dose-only effect, or another doubt; inactive means no such curve, though single readings can be large; an effect the other way counts as inactive or inconclusive. Unless noted, on the % scale 0 is the no-effect control and ±100 the full control effect.

SMILES	RORg inh	Gal4-VP16 FLuc	DT40 TDP1 no CPT	TDP1 cell CPT	IL-1B inflam inh	LDHA inh
CCC(SC1=NCCS1)C(=O)Nc1nnc(-c2ccccc2OC)s1 (stereo unspecified)	6.3µM*	16µM*	?	?	-14	-5
CCN(CC)S(=O)(=O)c1ccc(N2CCOCC2)c(NC(=O)c2cc(-c3ccccn3)nc3ccccc23)c1	-22%	0%	9.2µM*	13µM*	-29	-6
Cc1ccc(OCC(=O)Nc2cccc(S(=O)(=O)N3CCCCCC3)c2)c([N+](=O)[O-])n1	24%	-17%	16µM*	?	-4	-1
O=C(c1ccccc1)N1CCc2cc(CNS(=O)(=O)c3ccc(Cl)s3)ccc21	nt	nt	16µM*	?	nt	-9
CCOc1ccccc1Nc1cc(C)nc2ccccc12	nt	nt	?	18µM*	-10	-7
Cc1cc(C(=O)N2CCN(c3ccc(F)cc3)CC2)on1	-7%	-3%	9%	0%	-7	-9
NC(=O)c1ccccc1NC(=O)NC1CCCCC1	17%	-3%	-20%	-22%	0	-2
CC1CCCCN1C(=O)Cn1cnc2cc([N+](=O)[O-])ccc2c1=O (stereo unspecified)	4%	4%	18µM*	15µM*	66	1
COc1cccc(/C=N/NC(=O)C(=O)Nc2ccccc2OC(F)(F)C(F)F)c1O	1µM*	1.4µM*	3.3µM*	3.3µM*	38	4
O=C(NCCCNC(=O)c1cc2ccccc2[nH]1)c1ccc(-c2ccccc2)cc1	nt	nt	nt	nt	nt	-7
COc1cc(C2CC(=O)Nc3n[nH]c(-c4ccccc4)c32)cc(OC)c1OC (stereo unspecified)	0%	2%	15µM*	8.2µM*	5	-2
CCOC(=O)C1(Cc2cccc(F)c2)CCN(Cc2cn(CC)nc2C)CC1	15%	2%	?	1%	-20	-1
CCC(C)C(=O)OC1CC(O)C=C2C=CC(C)C(CCC(O)CC(O)CC(=O)O)C21 (stereo unspecified)	-2%	1%	nt	nt	nt	nt
COc1ccc(-c2noc(CN(C(=O)c3ccco3)C(C)C)n2)cc1OC	nt	nt	nt	nt	nt	0
CCCCCCN1C[C@@H](n2cc(COC(=O)c3ccccc3)nn2)[C@H](O)C[C@@H]1c1ccc(Cl)cc1	nt	nt	21µM*	13µM*	-17	-4
Cc1cccc2nc(CSc3ccccc3N)cn12	nt	nt	?	-9%	32	-5
Cc1ccsc1/C=N/Nc1ncc(Cl)cc1Cl	7.1µM*	5µM*	?	?	-14	-3
COc1cccc(NC(=O)CCc2ncc(-c3ccc(C)cc3)o2)c1	nt	nt	nt	nt	nt	5
COc1ccc(-n2[nH]c(-c3ccc(OC)c(OC)c3)cc2=O)cc1	nt	nt	nt	nt	nt	-4
CCc1ccc2oc(C(=O)Nc3ccc(S(=O)(=O)Nc4onc(C)c4C)cc3)cc(=O)c2c1	nt	nt	nt	nt	nt	-8
Cc1cccc(-c2noc(CNC(=O)Nc3cccc4ccccc34)n2)c1	nt	nt	nt	nt	nt	6
COc1cc(/C=C(\C#N)c2nc3ccccc3[nH]2)ccc1OC(C)C	nt	nt	nt	nt	nt	10
c1nc(C2CCCCC2)cc2cc3c(cc12)OCO3	nt	nt	21µM*	?	30	1
C[C@@]12C(=O)N(c3ccc(Br)cc3)C(=O)N1[C@@H]1c3ccccc3OC[C@@H]1[C@H]2c1ccccc1	nt	nt	18µM*	?	-2	0
Cc1c(C(=O)O)c(O)cc2c1C(=O)c1c(O)c([C@H]3O[C@H](CO)[C@@H](O)[C@H](O)[C@H]3O)c(O)c(O)c1C2=O	?	?	?	8.9µM*	nt	15
SMILES	RORg inh	Gal4-VP16 FLuc	DT40 TDP1 no CPT	TDP1 cell CPT	IL-1B inflam inh	LDHA inh
O=C(NCCC(=O)N(CCc1ccccc1)Cc1ccccc1)c1ccccc1Cl	nt	nt	23µM*	?	-19	0
c1ccc2c(c1)oc1c(NCCCn3ccnc3)ncnc12	?	-3%	-23%	?	17	-5
O=C(Nc1cccc(-c2nc3ccccc3s2)c1)[C@@H]1CCCN1C(=O)c1cccs1	nt	nt	nt	nt	nt	9
Cc1ccc(C)c(N2CCN(C(=O)c3ccc(CS(=O)(=O)c4ccccc4C)o3)CC2)c1	-16%	3%	18µM*	18µM*	1	1
O=C(CNc1ccccc1)N/N=C/c1ccc([N+](=O)[O-])o1	1%	?	7.3µM*	10µM*	?	0
O=C(Oc1ccc(N(C(=O)c2ccncc2)S(=O)(=O)c2cccs2)cc1)c1ccncc1	17%	-13%	?	-28%	-9	0
O=C1OCC2=C1C(c1ccc3c(c1)OCO3)CC(=O)N2c1ccccc1 (stereo unspecified)	nt	nt	nt	nt	nt	20
O=C(Nc1ccc2nc(-c3cccs3)c(-c3cccs3)nc2c1)N1CCOCC1	-13%	-2%	13µM*	?	-60*	12
CC1=C/C(=N\OC(=O)/C=C/c2ccccc2)C(C)=CC1=O	-3%	0%	?	23µM*	-17	2
COc1cccc(C2=Cc3ccc(F)cc3C(CC(C)=O)N2c2ccc(-c3cc(OC)c(OC)c(OC)c3)cc2)c1 (stereo unspecified)	nt	nt	-14%	-3%	-3	21
COc1cc(Cl)c(C)cc1NC(=O)CCn1cnc2onc(-c3ccc(F)cc3)c2c1=O	nt	nt	?	18µM*	nt	-14
CCc1nnc(NC(=O)c2cc(S(=O)(=O)N3CCOCC3)ccc2N2CCCCC2)s1	-3%	1%	?	1%	-70*	-10
CC1CCCCC1NC(=O)c1nn(C)c2c1CS(=O)(=O)c1ccccc1-2 (stereo unspecified)	21%	0%	-3%	?	12	-4
Cc1ccc(Cn2nnc3c(=O)[nH]c(C4CCN(S(=O)(=O)c5ccc(C)cc5)CC4)nc32)cc1	?	-9%	?	-6%	?	-8
COc1cc(/C=N/NC(=S)Nc2cccc(C(=O)O)c2)ccc1O	?	-21%	-10%	-7%	0	-4
Cc1ccccc1OCC(=O)NCCC1=CCCCC1	?	?	?	?	-2	0
O=S(=O)(NCCSc1nc2ccccc2o1)c1ccccc1	?	13%	16µM*	16µM*	0	-1
O=C(NC1CCCCC1)C1CCCc2ccccc21 (stereo unspecified)	nt	nt	nt	nt	nt	1
CC(C)CC(=O)NCCC1CCN(C(=O)NC2CCCCC2)CC1	nt	nt	nt	nt	nt	2
O=C1c2ccccc2CN1CCNC(=S)NC1CCCCC1	18µM*	-25%	-1%	0%	-1	-2
CCN(CC)CCCN(C/C=C/c1ccccc1)C/C=C/c1ccccc1	nt	nt	nt	nt	nt	1
COc1cccc(C(=O)O/N=C(\N)c2ccc(C)cc2)c1	-41%	-21%	-8%	-20%	5	-5
Brc1cccc(CNCCCn2ccnc2)c1	nt	nt	nt	nt	nt	2
